The target of this assay is Beta-2 adrenergic receptor (Homo sapiens) (UniProt P07550). Put plainly: Adrenergic beta2 receptor (ADRB2) small molecule agonists, cell-based qHTS assay (AID 1963593).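 Note: CHO cells stably overexpressing human ADRB2.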 The gist of the method: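 CHO cells stably over-expressing ADRB2 were plated overnight at 37C, then dosed with compounds plus a stimulation mix containing 100uM IBMX and 25uM Ro-20-1724 for 0.5hr at room temperature. cAMP was measured by HTRF competition, 1hr.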

Inconclusive results are not listed. Entries that show only a call come without a potency. The source made the active and inactive calls. Calls come from the whole dose curve.

Our source for the Potency values is PubChem BioAssay (Tox21).

Sequence of Beta-2 adrenergic receptor (Homo sapiens) (P07550 whole entry, looked up): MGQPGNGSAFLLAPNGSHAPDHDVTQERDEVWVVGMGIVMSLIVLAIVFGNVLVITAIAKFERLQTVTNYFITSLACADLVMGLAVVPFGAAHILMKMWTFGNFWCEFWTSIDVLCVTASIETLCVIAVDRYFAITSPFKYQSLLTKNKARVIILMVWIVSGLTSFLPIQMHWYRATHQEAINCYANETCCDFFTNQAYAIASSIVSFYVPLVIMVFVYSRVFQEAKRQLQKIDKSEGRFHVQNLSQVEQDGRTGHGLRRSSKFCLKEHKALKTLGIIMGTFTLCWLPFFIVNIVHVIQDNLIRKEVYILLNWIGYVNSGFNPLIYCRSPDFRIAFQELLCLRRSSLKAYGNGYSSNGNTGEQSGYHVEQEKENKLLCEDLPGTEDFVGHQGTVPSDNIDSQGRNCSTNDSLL

Take `CC(C)C(=O)OCC(C)(C)C(OC(=O)C(C)C)C(C)C` (configuration not stated): the Potency entry was “inactive”.
Then `CCNc1nc(NC(C)C)nc(OC)n1`, with “inactive”; and `OCCOc1ccccc1`, with “inactive”.
With `COC(C)(C)C`, the Potency entry is “inactive”.
On to `c1ccc(-c2ccccc2)cc1`, for which the Potency entry was “inactive”.
Then `c1ccc(C2CO2)cc1` (configuration not stated), with “inactive”; and `Cc1ccc(N)c(N)c1`, with “inactive”.
Then `CCN(CC)c1ccccc1`, with “inactive”.
On to `CN1C(=O)NC(=O)C(C)(C2=CCCCC2)C1=O` (configuration not stated), for which the Potency entry was “inactive”.
As to `CCSC(=O)N1CCCCCC1`, the Potency entry was “inactive”.
Then `CC(C)=CC1C(C(=O)OCc2cccc(Oc3ccccc3)c2)C1(C)C` (configuration not stated), with “inactive”.
In the case of `CSc1nnc(C(C)(C)C)c(=O)n1N` it was “inactive”.
In the case of `Cc1ccc([N+](=O)[O-])cc1` it was “inactive”; in that of `CCNc1nc(Cl)nc(NC(C)C)n1`, “inactive”; in that of `C[N+]1(C)CCCCC1`, “inactive”.
Turning to `Cc1cc(Cl)ccc1OC(C)C(=O)O` (configuration not stated), the Potency entry is “inactive”.
In the case of `O=C(NC(=O)c1c(F)cccc1F)Nc1cc(Cl)c(OC(F)(F)C(F)C(F)(F)F)cc1Cl` (configuration not stated) it was “inactive”.
In the case of `CC(C(=O)c1ccccc1)N(C)C` (configuration not stated) it was “inactive”.
In the case of `CC[N+](=O)[O-]` it was “inactive”; in that of `ClC(Cl)(Cl)c1ccccc1`, “inactive”; in that of `CCNc1nc(Cl)nc(NC(C)(C)C#N)n1`, “inactive”.
As to `CC(C)(OOC(C)(C)c1ccccc1)c1ccccc1`, the Potency entry is “inactive”.
In the case of `Clc1ccc(C(Cl)(Cl)Cl)c(Cl)c1` it was “inactive”.
Then `CN(C)NC(=O)CCC(=O)O`, with “inactive”; and `N#Cc1ccncc1`, with “inactive”.
In the case of `CN(C)[C@@H]1C(=O)C(C(N)=O)=C(O)[C@@]2(O)C(=O)C3=C(O)c4c(O)cccc4[C@@](C)(O)[C@H]3C[C@@H]12` it was “inactive”; in that of `N#Cc1ccccn1`, “inactive”.
On to `Cc1cnc(C2=NC(C)(C(C)C)C(=O)N2)c(C(=O)O)c1` (configuration not stated), for which the Potency entry was “inactive”.
Then `CCCCCCCCCCBr`, with “inactive”; and `COc1c(C(C)(C)C)cc([N+](=O)[O-])c(C)c1[N+](=O)[O-]`, with “inactive”; and `CC(C)c1ccc(O)cc1`, with “inactive”.
In the case of `C[N+](C)(C)C` it was “inactive”.
Then `OCc1ccco1`, with “inactive”.
As for `CCCC(C)(COC(N)=O)COC(N)=O`, the Potency entry is “inactive”.
Turning to `ClC1=C(Cl)[C@]2(Cl)[C@@H]3[C@@H](Cl)[C@H](Cl)C[C@@H]3[C@@]1(Cl)C2(Cl)Cl`, the Potency entry is “inactive”.
In the case of `CC(C)(Cl)Cl` it was “inactive”; in that of `O=C(NCO)NCO`, “inactive”.
In the case of `COc1ccc(C(O)(c2cncnc2)C2CC2)cc1` (configuration not stated) it was “inactive”.
Then `CCC[N+](=O)[O-]`, with “inactive”; and `ClCC1CO1` (configuration not stated), with “inactive”; and `Cc1ccc(-c2nc3ccc(C)cn3c2CC(=O)N(C)C)cc1`, with “inactive”.
As to `Nc1ccc(Oc2ccc(N)cc2)cc1`, the Potency entry was “inactive”.
Then `CNC(=O)Oc1ccccc1C1OCCO1`, with “inactive”; and `COc1cc(N)c(Cl)cc1C(=O)NC1CN2CCC1CC2` (configuration not stated), with “inactive”; and `CCCCOCC1CO1` (configuration not stated), with “inactive”.
Then `C#CCOC(=O)/C=C(C)/C=C/CC(C)CCCC(C)C` (configuration not stated), with “inactive”.
For the compound `CNC(=S)S`, the Potency result was “inactive”.
Then `COc1ccc2c3c1O[C@H]1[C@@H](O)C=C[C@H]4[C@@H](C2)N(C)CC[C@@]341`, with “inactive”.
In the case of `O=C1C=CC(=O)C=C1` it was “inactive”; in that of `CN(C)CCc1ccc(O)cc1`, “inactive”.
In the case of `O=C(Cl)OCc1ccccc1` it was “inactive”; in that of `Nn1cnnc1`, “inactive”.
Regarding `Nc1ccc(Br)cc1`, the Potency result is “inactive”.
Then `CCCC(C)(COC(N)=O)COC(=O)NC(C)C` (configuration not stated), with “inactive”; and `O=NN(c1ccccc1)c1ccccc1`, with “inactive”; and `CC(=O)CC(c1ccc(Cl)cc1)c1c(O)c2ccccc2oc1=O` (configuration not stated), with “inactive”.
Then `Cc1ccc(N)cc1`, with “inactive”; and `C1CN2CCC1CC2`, with “inactive”; and `O=P(Cl)(Cl)Cl`, with “inactive”.
Then `Nc1ccc([As](=O)(O)O)cc1`, with “inactive”; and `Cc1nn(-c2cc(NS(C)(=O)=O)c(Cl)cc2Cl)c(=O)n1C(F)F`, with “inactive”.
In the case of `Cc1ccc(O)c(C)c1`, the Potency result is “inactive”.
In the case of `[CH3][Sn]([Cl])([Cl])[Cl]` it was “inactive”.
Regarding `CCCCN(CC)c1c([N+](=O)[O-])cc(C(F)(F)F)cc1[N+](=O)[O-]`, the Potency result was “inactive”.
In the case of `COc1ccc(N)cc1` it was “inactive”; in that of `C=C(C)[C@@H]1CC=C(C=O)CC1`, “inactive”; in that of `BrCc1ccc(Br)cc1`, “inactive”.
